Test results from the supplement of paper PMC7156485.
± gives the standard deviation of the averaged measurements.

Assays:
Conditions in all cases: concentration: 10 µM; 24 h
HCC1569 [1] = experiment: cell number relative to DMSO (% of DMSO); higher = more cells (less growth inhibition / toxicity)
Summary of the method: (§1)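 For HCC1569 and TDF cells, compounds at 10 µM were applied for 24 h at 37 °C in triplicate in 384-well plates. Cells were fixed in 3.7% formaldehyde, stained for H1.0 and with DAPI, and imaged at ×10 over six fields per well. The endpoint, H1.0 nuclear intensity or cell number, is shown as percent of the plate control using the median of replicates. Positional effects were smoothed for HCC1569 only.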

TDF [2] = experiment: as above
Summary of the method: as §1

TDF [3] = experiment: H1.0 immunofluorescence intensity relative to DMSO (% of DMSO); higher = stronger H1.0 induction, active = 120 or more
Summary of the method: as §1

HCC1569 [4] = experiment: H1.0 immunofluorescence intensity relative to DMSO (% of DMSO); higher = stronger H1.0 induction, active = 140 or more
Summary of the method: as §1
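Wherever H1.0 immunofluorescence intensity relative to DMSO is given: TDF is a line of transformed human dermal fibroblasts of mesenchymal origin.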
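Wherever cell number relative to DMSO is given: TDF denotes transformed human dermal fibroblasts of mesenchymal origin.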

| Compound | cell number (HCC1569 [1]) | cell number (TDF [2]) | H1.0 immunofluorescence intensity (TDF [3]) | H1.0 immunofluorescence intensity (HCC1569 [4]) |
| --- | --- | --- | --- | --- |
| Cc1c(CC(C)(C)C(=O)O)n(Cc2ccc(Cl)cc2)c2ccc(F)cc12 | 107 | 86.5 | 105 (inactive) | 99.6 (inactive) |
| Brc1c(Br)c(Br)c2n[nH]nc2c1Br [TBB - 4,5,6,7-Tetrabromobenzotriazole] | 104 | 96.4 | 99.2 (inactive) | 104 (inactive) |
| COC(=O)C1=C(C)NC(C)=C(C(=O)OCCCN2CCC(c3ccccc3)(c3ccccc3)CC2)C1c1cccc([N+](=O)[O-])c1 (centres undefined) [Niguldipine] | 88.2 | 99 | 98.5 (inactive) | 126 (inactive) |
| Cl.Clc1cccc(Cl)c1NC1=NCCN1 [Clonidine hydrochloride] | 99.2 | 103 | 94.1 (inactive) | 90 (inactive) |
| CCN(CC)Cc1ccc(C(=O)N(CCc2ccccc2OC)[C@@H]2CCNC2)cc1.Cl.Cl | 98.5 | 95.9 | 100 (inactive) | 115 (inactive) |
| CCCCc1c(-c2ccc(OC)cc2)[nH]c2nccnc12 [Aloisine, RP106] | 94.7 | 97.5 | 93.2 (inactive) | 110 (inactive) |
| Cc1cc(C)c(S(=O)(=O)Nc2cccc(C(F)(F)F)c2)c(C)c1 | 99.3 | 90 | 105 (inactive) | 104 (inactive) |
| OCCN(CCO)c1nc(N2CCCCC2)c2nc(N(CCO)CCO)nc(N3CCCCC3)c2n1 [Dipyridamole] | 94.2 ± 1.5 | 104 ± 7.8 | 85.7 (inactive) | 98.9 (inactive) |
| CCCCOc1cc(CC2CNC(=O)N2)ccc1OC (centres undefined) | 101 | 110 | 85.3 (inactive) | 86.2 (inactive) |
| O=C1NC(=O)C(=Cc2cccc(C(F)(F)F)c2)S1 [PIM1/2 Kinase Inhibitor V] | 102 | 103 | 102 (inactive) | 108 (inactive) |
| CCCCCC(O)C=CC1C(O)CC(=O)C1CC=CCCCC(=O)O (centres undefined) [Prostaglandin E2] | 100 ± 2.4 | 102 ± 6.3 | 95.7 (inactive) | 100 (inactive) |
| CCCCCCCNC1CCCC1CCCCCCC(=O)O (racemic) | 99.7 | 93.5 | 88.5 (inactive) | 89.4 (inactive) |
| Cc1cnc(C(=O)O)c[n+]1[O-] [Acipimox] | 100 | 108 | 95.2 (inactive) | 104 (inactive) |
| CCC(=O)OC1(C(=O)SCF)C(C)CC2C3CC(F)C4=CC(=O)C=CC4(C)C3(F)C(O)CC21C (centres undefined) | 98.9 | 105 | 86.8 (inactive) | 116 (inactive) |
| CCCCCCCCC(O)C=CC=CC=CC(O)CCCC(=O)O (centres undefined) [Leukotriene B3] | 101 | 93.8 | 98.7 (inactive) | 104 (inactive) |
| CC(C)(N)c1ccc(-c2nc3ccccc3nc2-c2ccccc2)cc1 | 95.6 | 95.3 | 106 (inactive) | 103 (inactive) |
| CCCCCCCCC=CCCCCCCCC(=O)OCC(CO)OC(C)=O (centres undefined) [1-Oleoyl-2-acetyl-glycerol] | 98.9 | 106 | 89.4 (inactive) | 106 (inactive) |
| CN(C)CCN1C(=O)c2ccccc2N(C)c2ccccc21 [Dibenzepine] | 102 | 112 | 97.7 (inactive) | 111 (inactive) |
| CC(C=CC1=C(C)CCCC1(C)C)=CC=CC(C)=CC(=O)O [Retinoic Acid] | 98.1 ± 2.9 | 109 ± 5.1 | 90.8 (inactive) | 121 (inactive) |
| CC12CCC(=O)C=C1CCC1C2C(=O)CC2(C)C1CCC2(O)C(=O)CO (centres undefined) [Cortisone] | 87.8 | 82 | 106 (inactive) | 97 (inactive) |
| CCc1[nH]c(-c2ccc(OC)cc2)nc1-c1ccncc1 | 98.5 | 99.6 | 97 (inactive) | 120 (inactive) |
| COc1ccc(C2Sc3ccccc3N(CCN(C)C)C(=O)C2OC(C)=O)cc1.Cl (centres undefined) [Diltiazem hydrochloride] | 101 | 100 | 93 (inactive) | 98.3 (inactive) |
| COc1cc(O)c(C(=O)C=Cc2ccccc2)c(OC)c1 [Flavokawain B] | 75.4 | 81.6 | 93.6 (inactive) | 124 (inactive) |
| CCCN(CCc1ccccc1)C1CCc2c(O)cccc2C1 (centres undefined) [2-(N-Phenethyl-N-propyl)amino-5-hydroxytetralin] | 105 | 96.6 | 89.4 (inactive) | 106 (inactive) |
| Cn1cnc2c(F)c(Nc3ccc(Br)cc3Cl)c(C(=O)NOCCO)cc21 | 105 | 91.8 | 93.3 (inactive) | 98.8 (inactive) |
| CC(N)(Cc1ccc(O)cc1)C(=O)O (racemic) [DL-alpha-Methyl-p-tyrosine] | 103 | 117 | 114 (inactive) | 106 (inactive) |

| Compound | cell number (HCC1569 [1]) | cell number (TDF [2]) | H1.0 immunofluorescence intensity (TDF [3]) | H1.0 immunofluorescence intensity (HCC1569 [4]) |
| --- | --- | --- | --- | --- |
| COc1ccc2c(c1OC)N=C(NC(=O)c1cccnc1)N1CCN=C21 | 99.8 | 93.2 | 94.1 (inactive) | 101 (inactive) |
| O=C(O)C=Cc1c[nH]c2ccccc12 [3-Beta-Indoleacrylic acid] | 97.9 | 101 | 94.8 (inactive) | 95.1 (inactive) |
| O=C(O)[C@@H]1C[C@H](C(=O)O)N1 [cis-Azetidine-2,4-dicarboxylic acid] | 103 | 101 | 105 (inactive) | 109 (inactive) |
| CC1OC(OC2C(Oc3cc(O)c4c(=O)c(O)c(-c5ccc(O)cc5)oc4c3)OC(CO)C(O)C2O)C(O)C(O)C1O (centres undefined) [Kaempferol-7-neohesperidoside] | 98.8 | 99.4 | 95.8 (inactive) | 87.9 (inactive) |
| CCCCCCN(CCCCCC)C(=O)Cc1c(-c2ccc(F)cc2)[nH]c2ccccc12 [N,N-Dihexyl-2-(4-fluorophenyl)indole-3-acetamide] | 95.6 | 102 | 93.3 (inactive) | 94.3 (inactive) |
| CCCNC(=O)NS(=O)(=O)c1ccc(Cl)cc1 [Chlorpropamide] | 101 | 96.2 | 93.2 (inactive) | 91.2 (inactive) |
| CC12C=CC(=O)C=C1CCC1C3CC(O)C(O)(C(=O)CO)C3(C)CC(O)C12F (centres undefined) [Triamcinolone] | 97.5 ± 4.1 | 105 ± 9.9 | 86.8 (inactive) | 117 (inactive) |
| O=C1c2c(O)ccc(O)c2C(=O)c2c(NCCNCCO)ccc(NCCNCCO)c21 [Mitoxantrone] | 53.2 ± 8.2 | 3.71 ± 2.7 | 2090 (active) | 120 (inactive) |
| Cc1cnc(Nc2ccc(N3CCN(C)CC3)cc2)nc1Nc1cccc(S(=O)(=O)NC(C)(C)C)c1 | 31.4 | 98.6 | 97.9 (inactive) | 174 (active) |
| C=CCc1ccccc1OCC(O)CNC(C)C.Cl (centres undefined) [Alprenolol.HCl] | 102 | 105 | 90.6 (inactive) | 102 (inactive) |
| CCc1nn(CCCN2CCN(c3cccc(Cl)c3)CC2)c(=O)n1CCOc1ccccc1 [Nefazodone] | 98.9 | 100 | 95.5 (inactive) | 110 (inactive) |
| CN1c2ccccc2C(=O)N2CCc3c([nH]c4ccccc34)C21 (centres undefined) [Evodiamine] | 61.2 | 9.57 | 165 (active) | 123 (inactive) |
| Cl.Cl.OCCN1CCN(CCCN2c3ccccc3C=Cc3ccccc32)CC1 | 102 | 98.8 | 99.1 (inactive) | 106 (inactive) |
| CCOC(=O)[C@@H](N)CCC(=O)N[C@@H](CSCc1ccccc1)C(=O)N[C@@H](C(=O)OCC)c1ccccc1 | 97.6 | 100 | 92.9 (inactive) | 109 (inactive) |
| O=C(O)COC(=O)Cc1ccccc1Nc1c(Cl)cccc1Cl [Aceclofenac] | 104 | 101 | 95.3 (inactive) | 103 (inactive) |
| OCC1NC(CO)C(O)C1O [(2R,5R)-Bis(hydroxymethyl)-(3R,4R)-dihydroxypyrrolidine] | 102 | 101 | 91.3 (inactive) | 84.7 (inactive) |
| C=CC(=O)Nc1cc2c(Nc3ccc(F)c(Cl)c3)ncnc2cc1OCCCN1CCOCC1.Cl.Cl [Canertinib] | 75.8 | 87.4 | 108 (inactive) | 125 (inactive) |
| C=C(C)C1CCC2(CO)CCC3(C)C(CCC4C5(C)CCC(O)C(C)(C)C5CCC43C)C12 (centres undefined) [Betulin] | 107 | 99.2 | 98.9 (inactive) | 95.6 (inactive) |
| Nc1nc2ccc(Cl)cc2c2nc(-c3ccco3)nn12 | 99.2 | 102 | 96 (inactive) | 118 (inactive) |
| CCC=CCC=CCC=CCC=CCC=CCC=CCCC(=O)OC(COCCCCCCCCCCCCCCCC)COP(=O)([O-])OCC[N+](C)(C)C (centres undefined) | 105 | 100 | 95.7 (inactive) | 101 (inactive) |
| C[N+](C)(C)CCOC(=O)CCC(=O)OCC[N+](C)(C)C [Succinylcholine] | 100 | 101 | 99.9 (inactive) | 101 (inactive) |
| CC1OC(OC2C(O)CC(OC3C(O)CC(OC4CCC5(C)C(CCC6C5CCC5(C)C(C7=CC(=O)OC7)CCC65O)C4)OC3C)OC2C)CC(O)C1O (centres undefined) [Digitoxin] | 58.4 | 48.4 | 127 (active) | 121 (inactive) |
| Nc1ncnc2c1cnn2-c1ccccc1 | 103 | 110 | 91.4 (inactive) | 104 (inactive) |
| O=C(O)c1ccccc1Nc1ccccc1 [N-Phenylanthranilic acid] | 102 | 104 | 100 (inactive) | 97.5 (inactive) |
| Nc1nc(=O)c2ncn(CCC(CO)CO)c2[nH]1 [Penciclovir] | 103 | 103 | 90.4 (inactive) | 117 (inactive) |
